Measured values: PubChem BioAssay
Records with an inconclusive call do not appear. Active and inactive are the calls of the source.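 How the source made its calls, unless noted: active means normalized viability below 100% at a tested concentration; inactive means the rest.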

Key:
[1] = viability loss in pontine glioma line – cell-based, SU-DIPG-XIII, MIPE5.0, CellTiter-Glo, qHTS, dose response (AID 1347064; cut-off not given, nearly all actives have AC50 up to about 23 µM;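 on AC50: cells exposed to compound for 48 hours before the viability read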); settings: CellTiter-Glo ATP luminescence
[2] = JHH-DIPG-1 glioma cell viability, MIPE5.0 library, CellTiter-Glo luminescence, qHTS (AID 1347067; cut-off not given, nearly all actives have AC50 up to about 26 µM;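 further: cells exposed to compound for 48 hours before readout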); settings: JHH-DIPG-1 glioma viability, CellTiter-Glo ATP luminescence
[3] = growth inhibition of DIPG cells – cell-based, MIPE5.0 library, qHTS (AID 1347068; cut-off not given, nearly all actives have IC50 up to about 30 µM); settings: SU-DIPG-XXV viability
[4] = viability loss in pontine glioma line – cell-based, SU-DIPG-XXV, MIPE5.0, CellTiter-Glo, qHTS, dose response (AID 1347065; cut-off not given, nearly all actives have AC50 up to about 26 µM;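 further: cells exposed to compound for 48 hours before ATP readout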); settings: CellTiter-Glo ATP luminescence
[5] = viability loss with induced miR-34 in A549 – imaging, A549 dox-inducible miR-34, nuclei and caspase counts, primary screen (AID 1347080;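 active means compounds whose cell count with miR-34 switched on is under 0.7 times the count with it off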); settings: A549 miR-34 inducible, Hoechst nuclei count, 48 h
[6] = compounds altering HSF1 focus formation in cells – imaging, Selleck Cancer Library (AID 1347162; in the data active means plate-normalised HSF1 focus index below about 0.46); settings: human cells, HSF1 nuclear foci imaging, at 10 µM; SSMD: measured here: HSF1 foci SSMD mean; cell count: measured here: cell number; plate-normalised HSF1 focus index: stronger effect = lower value
[7] = MELAS cybrid and Rieske KO viability enhancers – cell-based, MELAS cybrids, Rieske KO mouse fibroblasts, CellTiter-Glo, primary screen (AID 1508586;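 active means mean z-score across replicates of 1.96 or higher in either the MELAS or the Rieske mutant cell line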;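 further: z relative to plate mean and SD of compound and empty wells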); settings: low glucose
[8] = drug combination growth inhibition, ovarian cancer – cell-based, oncology-focused library, rucaparib conditional, profiling panel (AID 1508598); settings: patient-derived ovarian cancer cells, CellTiter-Glo viability, 144 h, stronger effect = lower value

C[C@H](Nc1ncnc2nc[nH]c12)c1cc2ccc(F)cc2nc1-c1ccccn1
inactive: outcome [1] | outcome [2] | outcome [3]

NC(=O)c1cnc2[nH]ccc2c1NC1C2CC3C[C@H]1CC(O)(C3)C2 (stereo not given in full)
active: AC50 [4] 9.34 µM

CC1=C2C[C@H]3[C@@H](CC[C@@H]4C[C@H](NS(C)(=O)=O)CC[C@@]43C)[C@@H]2CC[C@@]2(C1)O[C@@H]1C[C@H](C)CN[C@H]1[C@H]2C
active: AC50 [4] 20.9 µM

CCc1cc(Nc2nccc(-c3c(-c4ccc(OC)c(C(=O)Nc5c(F)cccc5F)c4)nc4ccccn34)n2)c(OC)cc1N1CCC(N2CCN(S(C)(=O)=O)CC2)CC1
active: AC50 [1] 5.25 µM | viability ([8]; at 0.000305 µM, OCI-P5x cells, with rucaparib 20 µM, 100% = cells with rucaparib alone) 97.3% | viability ([8]; at 0.00122 µM, OCI-P5x cells, with rucaparib 20 µM, 100% = cells with rucaparib alone) 99.8% | viability ([8]; at 0.00488 µM, OCI-P5x cells, with rucaparib 20 µM, 100% = cells with rucaparib alone) 98.3% | viability ([8]; at 0.00488 µM, OCI-P5x cells, without rucaparib) 98.5% | viability ([8]; at 0.0781 µM, OCI-P5x cells, with rucaparib 20 µM, 100% = cells with rucaparib alone) 93.1% | viability ([8]; at 1.25 µM, OCI-P5x cells, with rucaparib 20 µM, 100% = cells with rucaparib alone) 97.9% | viability ([8]; at 1.25 µM, OCI-P5x cells, without rucaparib) 88.3% | viability ([8]; at 5 µM, OCI-P5x cells, with rucaparib 20 µM, 100% = cells with rucaparib alone) 92.9% | viability ([8]; at 5 µM, OCI-P5x cells, without rucaparib) 90.5%
1.23: fold change ([5]; measured here: relative caspase fold change +Dox/-Dox)
6190: cell count ([5]; measured here: total cells with miR-34 induction, stronger effect = lower value)
0.793: z-score ([7]; Rieske KO mouse fibroblast survival, CellTiter-Glo 72 h)
6540: cell count ([5]; measured here: total cells without miR-34 induction)
inactive: outcome [3] | fold change ([5]; stronger effect = lower value, cell number ratio, induced over uninduced) 0.946 | plate-normalised HSF1 focus index [6] 1.12 | z-score ([7]; MELAS cybrid survival, CellTiter-Glo 48 h, stronger effect = higher value) 0.319 | viability ([8]; at 0.000305 µM, OCI-C5x cells, with rucaparib 10 µM, 100% = cells with rucaparib alone) 118% | viability ([8]; at 0.000305 µM, OCI-C5x cells, without rucaparib) 127% | viability ([8]; at 0.000305 µM, OCI-P5x cells, without rucaparib) 105% | viability ([8]; at 0.00122 µM, OCI-C5x cells, with rucaparib 10 µM, 100% = cells with rucaparib alone) 112% | viability ([8]; at 0.00122 µM, OCI-C5x cells, without rucaparib) 120% | viability ([8]; at 0.00122 µM, OCI-P5x cells, without rucaparib) 104% | viability ([8]; at 0.00488 µM, OCI-C5x cells, with rucaparib 10 µM, 100% = cells with rucaparib alone) 116% | viability ([8]; at 0.00488 µM, OCI-C5x cells, without rucaparib) 121% | viability ([8]; at 0.0195 µM, OCI-C5x cells, with rucaparib 10 µM, 100% = cells with rucaparib alone) 112% | viability ([8]; at 0.0195 µM, OCI-C5x cells, without rucaparib) 119% | viability ([8]; at 0.0195 µM, OCI-P5x cells, with rucaparib 20 µM, 100% = cells with rucaparib alone) 102% | viability ([8]; at 0.0195 µM, OCI-P5x cells, without rucaparib) 103% | viability ([8]; at 0.0781 µM, OCI-C5x cells, with rucaparib 10 µM, 100% = cells with rucaparib alone) 122% | viability ([8]; at 0.0781 µM, OCI-C5x cells, without rucaparib) 132% | viability ([8]; at 0.0781 µM, OCI-P5x cells, without rucaparib) 100% | viability ([8]; at 0.313 µM, OCI-C5x cells, with rucaparib 10 µM, 100% = cells with rucaparib alone) 174% | viability ([8]; at 0.313 µM, OCI-C5x cells, without rucaparib) 152% | viability ([8]; at 0.313 µM, OCI-P5x cells, with rucaparib 20 µM, 100% = cells with rucaparib alone) 103% | viability ([8]; at 0.313 µM, OCI-P5x cells, without rucaparib) 103% | viability ([8]; at 1.25 µM, OCI-C5x cells, with rucaparib 10 µM, 100% = cells with rucaparib alone) 178% | viability ([8]; at 1.25 µM, OCI-C5x cells, without rucaparib) 174% | viability ([8]; at 5 µM, OCI-C5x cells, with rucaparib 10 µM, 100% = cells with rucaparib alone) 176% | viability ([8]; at 5 µM, OCI-C5x cells, without rucaparib) 196%
6760: cell count [6]
2.41: SSMD [6]

Nc1nc(-c2nn(Cc3ccccc3F)c3ncccc23)ncc1C1CC1
inactive: outcome [3]
active: AC50 [1] 11.8 µM

Cc1nn(Cc2ccccc2Cl)c(C)c1CN(C)CC(O)COc1ccc(Cl)cc1 (stereo not given)
active: AC50 [4] 20.9 µM | AC50 [2] 23.5 µM

N#Cc1ccc(Cn2cncc2CN2CCN(c3cccc(Cl)c3)C(=O)C2)cc1
active: AC50 [4] 9.34 µM

C[C@H]1CNCCCN1S(=O)(=O)c1cccc2cncc(F)c12
inactive: outcome [1] | outcome [2] | outcome [3]

Cc1ccc(C(=O)Nc2ccc(Oc3cc4cnn(C)c4cc3-c3cn[nH]c3)c(F)c2)c(=O)n1-c1ccc(F)cc1
active: AC50 [4] 4.68 µM

C[C@@H](Nc1ncnc2[nH]c(-c3ccc(O)cc3)cc12)c1ccccc1
inactive: outcome [1] | outcome [3]

CN(C)CCNC(=O)NC[C@H]1CC[C@@H]2[C@H](O1)c1cc(C(F)(F)F)ccc1N[C@H]2c1ccccc1
active: AC50 [4] 0.186 µM
